Only some compounds are listed: those with a hit (about 2.4% of all), similar ones and a draw of the others.
TGFb inhibitor = TGF-b pathway inhibition | 1.2% of 410,000 active | Potency, µM (series often up to 46.1 µM), without a hit: top-dose activity, negative = inhibition, hits mostly inhibitors | HepG2 CAGA-GFP TGF-b/SMAD3 reporter, GFP fluorescence, 18 h; TGF-beta stimulated, 500 pg/mL final; also: % is scaled to controls: 0 for no effect and ±100 for the full control effect; nearly all actives have a fitted effect of over 65% in size
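Read-out: total well GFP (ex488/em500-530) summed from mean per-cell fluorescence. Cells: HEPG2 CAGA-GFP, 1% FBS DMEM, 18 h at 37 degrees C with 500 pg/mL final TGF-beta. Unstimulated wells served as the full-inhibition control; stimulated DMSO wells = 0%.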
Anesthetic bind = binds horse apoferritin like a general anesthetic; apoferritin/1-aminoanthracene competitive binding, fluorescence; AID 485281; 0.074% of 350,000 active; Potency, µM (top dose mostly 77.5 µM), without a hit: top-dose activity change, negative = displacement, actives largely listed as inhibitors; P02791; also: % is scaled to controls: 0 for no effect and ±100 for the full control effect; nearly all actives have a fitted effect of over 20% in size
Target sequence (P02791 2-175 limits assumed): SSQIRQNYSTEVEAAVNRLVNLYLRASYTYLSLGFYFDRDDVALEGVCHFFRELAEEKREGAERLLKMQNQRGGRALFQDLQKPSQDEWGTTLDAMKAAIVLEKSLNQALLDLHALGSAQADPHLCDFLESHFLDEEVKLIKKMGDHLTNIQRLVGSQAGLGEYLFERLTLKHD
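Read-out: endpoint 1-AMA fluorescence, excitation 380 nm and emission 535 nm, after compounds sit 10 min at room temperature with 10 uM horse-spleen apoferritin in 50% saturated 1-AMA/PBS. Values come from four-parameter Hill fits.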
ATXN viability = cell viability loss in ATXN counter-screen | S2 cells (HEK-293 line with an ATXN2-luciferase reporter) viability, CellTiter-Fluor protease fluorescence, 24 h | Potency, µM (titrated, usually from 56.7 µM), actives largely listed as cytotoxic | 0.49% of 400,000 active; also: nearly all actives have a fitted effect of over 40% in size
HepG2 tox = counter-screen for TGF-b inhibitors: cytotoxicity in HepG2 cells. HepG2 CAGA-GFP viability, ATP luminescence, 18 h. Potency, µM (doses to about 46.1 µM), for inactives: at the highest dose activity change, negative = cytotoxicity, hits mostly cytotoxic. 0.76% of 410,000 active. AID 588856
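HepG2 CAGA-GFP cells (1000/well, DMEM with 1% FBS) received compound, then TGF-beta at 500 pg/mL final, and were incubated 18 hours at 37 degrees C. Viability was read by CellTiter-Glo luminescence. Media-only wells were set as complete cell-killing and DMSO as no toxicity.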
ATXN2 expr inh = reduces ATXN2 reporter expression in HEK-293 cells; HEK-293 ATXN2-luciferase reporter, luminescence, 24 h; Potency, µM (titrated, usually from 57 µM), for inactives: at the top dose activity change, negative = inhibition, hits mostly inhibitors; 0.72% of 360,000 active; AID 1745845; also: % is scaled to controls: 0 for no effect and ±100 for the full control effect; nearly all actives have a fitted effect of over 55% in size
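qHTS (up to 57 uM final) was run with 24 h compound exposure of reporter cells at 37 °C. Each well was multiplexed: SteadyGlo luminescence measured ATXN2-luciferase expression after a fluorogenic Gly-Phe-AFC viability readout (25 uM final).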
Active calls of the source: *; i = inactive; ? = inconclusive; . = no result shown; ! = not confirmed by another sample; [ ] = another dose, or the depositor's remark. Calls follow the shape of the dose curve; as a rule, active = well fitted curve in the direction sought with a large enough effect; inconclusive = small, poorly fitted or top-dose-only effect, or another doubt; inactive = no such curve, though single readings can be large; an effect the other way counts as inactive or inconclusive. Potency is read from the fitted curve at half-maximal effect.

SMILES	TGFb inhibitor	Anesthetic bind	ATXN viability	HepG2 tox	ATXN2 expr inh
COc1cccc2c1OCC(C(=O)O)C2 (stereo not given)	-13%	-5%	i	-7%	-25%[11.3 µM]
Cc1cc(C)n(CC(O)Cn2c3ccc(Cl)cc3c3cc(Cl)ccc32)c(=O)n1 (stereo not given)	?	?	?	-87%	32µM*
CC(C)CC(=O)Nc1ccc(C(=O)CN2CCC(C)CC2)cc1	6%	-13%	i	-5%	1%
O=C(Nc1cc(Cl)cc(Cl)c1)C1CC(=O)N(C2CCCC2)C1 (stereo not given)	?	.	i	10µM*	-13%
CC(=O)n1nnc2ccccc21	-15%	5%	.	4%	.
COc1ccc(SCC(CC(C)C)N2CCN(C)CCC2=O)cc1 (stereo not given)	-22%	-1%	.	-22%	.
Nc1nc(-c2cccc(Br)c2)cs1	6%	32µM*	i	-6%	40%
COc1cc(=O)n2c(c1C(=O)N(C)Cc1cscn1)CCN(C(=O)c1ccc(C)c(C)c1)CC2	.	.	i	.	.
Cn1c(SCC(=O)Nc2cc(Cl)cc(Cl)c2)nnc1-c1ccc2nonc2c1	?	-2%	?	-59%	32µM*
CC(C)=CCC/C(C)=C/CC/C(C)=C/CCC(=O)OC/C=C(\C)CCC=C(C)C	.	.	i	.	6%
Cc1ccc([N+](=O)[O-])cc1S(=O)(=O)N(C)N=Cc1cnc2ccc(Br)cn12	.	.	.	.	0.049µM*
COc1c(C)cccc1C(=O)Nc1ccc(N2CCN(C(=O)c3ccccc3C)CC2)cc1	?	11%	?	-10%	20µM*
C[C@H](O)[C@@H]1CN2CCc3c([nH]c4ccc(-c5ccc6c(c5)OCO6)cc34)[C@@H]2C[C@@H]1N(C)C(=O)Nc1cc(Cl)cc(Cl)c1	?	.	16µM*	-95%	20µM*
CCOC(=O)C1=C(O)c2ccccc2C(=O)/C1=C\c1ccc(C)cc1	?	-19%	.	11µM*	?
O=C(NN=c1c(=O)c2ccccc2c1=O)c1ccccc1	11µM*	?	i	16µM*	-15%
CC(C)Nc1ccc(Nc2ccnc3cc4ccccc4cc23)cc1	?	?	.	11µM*	?
Cc1nc2ccccc2c2oc(C(=O)NCc3ccccn3)cc12	12%	1%	i	-8%	-13%
CC(=O)NC(c1ccc(C(C)C)cc1)c1ccc2cccnc2c1O (stereo not given)	?	-22%	?	-54%	3.2µM*
NC(COCc1ccccc1)c1csc(NC(=O)Nc2cccc(C(F)(F)F)c2)n1 (stereo not given)	14µM*	.	.	-106%	?
Cc1cccc(Cl)c1NC(=O)N1CCCN(c2nc3ccc(Cl)cc3s2)CC1	14µM*	-10%	?	-63%	.
COc1ccc(-n2nc(C#N)c(Cl)cc2=O)cc1	16µM*	-6%	.	18µM*	?
Cn1c(=O)c(C(=O)NNC(=O)c2ccccc2F)c(O)c2ccccc21	?	1%	i	-6%	-18%
Nc1nc(N)c2nc(-c3cccc(O)c3)c(-c3cccc(O)c3)nc2n1	.	.	.	.	24µM*
Cc1ccc(/C=C/C(=O)N2CCN(c3ncccn3)CC2)o1	10µM*	1%	?	-27%	0%
O=C(CS(=O)Cc1ccco1)NC/C=C\COc1cc(CN2CCCCC2)ccn1 (stereo not given)	.	.	i	.	6%
SMILES	TGFb inhibitor	Anesthetic bind	ATXN viability	HepG2 tox	ATXN2 expr inh
O=C(O)c1ccccc1C(=O)Nc1cccc([N+](=O)[O-])c1	16%	-5%	i	6%	.
CC(C)(C)C1CCc2nc(NC(=O)COc3ccccc3[N+](=O)[O-])sc2C1 (stereo not given)	0%	8%	i	-35%	?
Cc1cc(C)cc(N(C(C)C(=O)N2CCCC2)S(C)(=O)=O)c1 (stereo not given)	-1%	-1%	i	4%	-12%
COc1ccccc1-c1cnc(C(O)c2cc(Cl)cc(Cl)c2)[nH]1 (stereo not given)	11µM*	.	i	-21%	-7%
O=C1c2ccc3c4c(ccc(c24)C(=O)N1CCCCO)C(=O)N(CCCCO)C3=O	2.5µM*	?	?	3.2µM*	?
COc1ccc(NC(=O)c2cccc3c(-c4cnn(C)c4)coc23)cc1	19%	.	i	-20%	-17%
O=C1COc2ccc(C(=O)/C=C/c3ccccc3)cc2N1	8.9µM*	-11%	i	-15%	-1%
